Assay outcomes deposited in PubChem BioAssay by The Scripps Research Institute Molecular Screening Center.
Most compounds without a hit are left out; they make up all but 3.5% or so of the library.
MITF inh – inhibitors of human MITF; O75030; AlphaScreen MITF homodimerization, bead proximity signal; inhibition, % at 2.6 µM; 0.91% of 650,000 active; in the data active = inhibition above about 50%
TEAD-YAP inh – TEAD-YAP interaction inhibition. 1.4% of 640,000 active. inhibition, % at 9.12 µM. AID 1259422. HEK-TIYL cells, TEAD-Gal4/YAP UAS-luciferase luminescence; in the data active = inhibition above about 32%
GPR151 ag – activators of human GPR151; Q8TDV0; PathHunter beta-arrestin GPR151 cells, luminescence; 1% of 650,000 active; AID 1508602; activation, % at 11.2 µM; in the data active = activation above about 4.9%
Target sequence (Q8TDV0 whole entry, looked up): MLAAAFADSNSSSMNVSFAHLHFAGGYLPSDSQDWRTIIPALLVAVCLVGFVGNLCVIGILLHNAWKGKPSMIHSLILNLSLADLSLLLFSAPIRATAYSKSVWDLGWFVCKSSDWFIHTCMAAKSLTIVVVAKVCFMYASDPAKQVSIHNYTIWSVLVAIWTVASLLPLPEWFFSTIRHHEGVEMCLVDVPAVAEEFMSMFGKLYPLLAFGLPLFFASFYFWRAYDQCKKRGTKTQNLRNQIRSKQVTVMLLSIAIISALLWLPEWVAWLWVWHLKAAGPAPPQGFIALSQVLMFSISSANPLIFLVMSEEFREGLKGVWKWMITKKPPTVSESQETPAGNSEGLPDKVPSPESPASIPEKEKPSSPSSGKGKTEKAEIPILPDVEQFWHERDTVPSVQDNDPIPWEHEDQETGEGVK
FBW7 act – human FBW7 E3 ligase activation, primary screen; normalized activity (activation), % at 26.1 µM; Q969H0; AlphaScreen FBW7–phospho-cyclin E peptide binding, activator screen; 0.13% of 650,000 active; AID 1259310; in the data active = normalized activity above about 1.9%;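 also: purified mutant Fbw7 with reduced substrate affinity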
Large screens that a line does not name were inactive; ! = a repeat was not active.

O=C(Nc1c2c(nn1-c1ccc(Cl)cc1)CS(=O)(=O)C2)c1ccc(Cl)cc1	none
Oc1ccc(CCNc2nc(Nc3cnccn3)nc3c2ncn3-c2ccsc2)cc1	TEAD-YAP inh 66
COC(=O)c1ccc(OCCOCCOc2cccc3ccc(C)nc23)cc1	none
Cc1ccc(CC(=O)NCc2ccc(F)cc2)cc1	TEAD-YAP inh 39
O=C(CCc1cccnc1)NCc1nnc2n1CCN(C(=O)CC1=CCCCC1)CC2	none
Cn1c(Nc2nc(Nc3ccc4c(c3)OCO4)c3[nH]cnc3n2)nc2ccccc21	FBW7 act 14.1
COc1ccc(-c2nc3ncnc(Nc4cc(OC)c(OC)c(OC)c4)c3[nH]2)cn1	TEAD-YAP inh 46
COc1ccc(CNC(=O)c2c(C)[nH]c(C(C)=O)c2C)cc1	TEAD-YAP inh 58
COC(=O)C1=CN(Cc2ccc(F)cc2)C=C(C(=O)OC)C1c1ccccc1Cl	none
COc1ccc2c(c1)C(C)CC(C)(C)N2C(=O)CCl (configuration not stated)	TEAD-YAP inh 41
Cn1c(=O)c2c(nc3n2CC(c2ccccc2)=NN3Cc2ccccc2)n(C)c1=O	none
CC(C)c1ccc(CNC(=O)C(=O)NCc2cccnc2)cc1	TEAD-YAP inh 47
Cc1ccc(C2CC(=O)Nc3ccc4ccccc4c32)cc1 (configuration not stated)	none
CC(=O)N/C(=N\c1nc(C)cc(C)n1)Nc1cccc(C)c1	none
CCN1/C(=C/c2cc(C)[n+](CCO)c(C)c2)Sc2ccccc21	TEAD-YAP inh 33
CCOc1ccc(C2CC(=O)NC3=C2C(=O)CC(c2ccc(F)cc2)C3)cc1 (configuration not stated)	none
Cc1nc2c(C(=O)Nc3ccc(N4CCOCC4)cc3)snc2c(=O)[nH]1	TEAD-YAP inh 33
COc1cc(OC)cc(C(=O)NCc2nc(-c3ccc(Cl)cc3)no2)c1	none
CC1=CC(C)(C)N2C(=O)C(=O)c3cc(O)cc1c32	TEAD-YAP inh 54
CC(C)(C)C(=O)NC1CCN(Cc2nnnn2Cc2ccco2)CC1	TEAD-YAP inh 71
Cc1ccc(-c2nnc(Nc3ccc(C(N)=O)cc3)c3ccccc23)cc1S(=O)(=O)N(C)C	none
COc1ccc(C2C(C(=O)N(C)CCc3ccccn3)c3ccccc3C(=O)N2Cc2ccc(F)cc2)cc1 (configuration not stated)	none
CCOC(=O)c1cnc2ccc(Cl)cc2c1Nc1cccc(C(C)=O)c1	none
COc1cc(OC)cc(C(=O)NN=C2CCN(C)CC2)c1	TEAD-YAP inh 51
CCCCNCCCOc1ccc(OC)cc1	none
C/C(=N\Nc1nc(C)cc(C)n1)c1ccc(-c2ccccc2)cc1	none
O=C1NN(c2ccccc2)C(=O)/C1=C/c1ccc([N+](=O)[O-])o1	MITF inh 79
COc1ccc(NC(=O)c2cc(CNCC(C)(C)C)cc(NC(C)=O)c2)cc1	none
COc1cc(C(=O)Nc2ccc3c(c2)oc2ccccc23)cc(OC)c1OC	TEAD-YAP inh 57
CNC(=O)c1ncccc1Nc1cc(Nc2ccc3c(c2)CCC(=O)N3)ncc1C(F)(F)F	TEAD-YAP inh 35.2
C=CCN(c1ccccc1)S(=O)(=O)c1ccc(F)c(C(=O)Nc2ccc(C(C)C)cc2)c1	TEAD-YAP inh 36
COCc1cc(CN2CCN(C)C(CCO)C2)ccc1OC (configuration not stated)	none
CCCC(C)NS(=O)(=O)c1ccc(OC)c(Cl)c1Cl (configuration not stated)	none
COc1ccc(C(=O)N2CCN(C(C)C)CC2)cc1OC	none
Cc1nccn1CCNC(=O)c1cnn(-c2nccc(-c3cccnc3)n2)c1C	none
Cc1[nH]c2ccc(C(=O)NN)cc2c1C	TEAD-YAP inh 38
COc1ccccc1N=C1SC(C(=O)NCCc2ccccc2)CC(=O)N1C (configuration not stated)	none
CC1=NC(Nc2nc(C)c3cc(C)ccc3n2)=NC(C)(C)C1	TEAD-YAP inh 37
COc1ccc(C(=O)Nn2c(SCc3cccc(F)c3)nc3ccccc3c2=O)cc1	TEAD-YAP inh 77.0
O=C(Nc1cc(C(F)(F)F)cc(C(F)(F)F)c1)c1ccc([N+](=O)[O-])o1	TEAD-YAP inh 59
COc1cccc(/C=N\Nc2ccccn2)c1O	MITF inh 61
CC(=O)N1CCN(Cc2ccc3c(c2)CN(C(=O)Cc2cccc(F)c2)CCO3)CC1	none
COc1ccc(CCNCc2ccc(N3CCOCC3)cc2)cc1	MITF inh 53.2
CC(c1nccs1)N(C)c1nc2nonc2nc1NC1CCCC1 (configuration not stated)	none
COc1ccc(N2Cc3ccccc3C2=O)cc1	TEAD-YAP inh 66
CCOc1ccc(CN2CCN(S(=O)(=O)c3ccccc3[N+](=O)[O-])CC2)cc1	none
O=C(NC1CC1)c1ccc(-c2nc(NCCc3ccc(O)cc3)c3ncn(-c4ccccc4)c3n2)cc1	TEAD-YAP inh 56
Cc1cc(OCCNCCN)ccc1C(C)C	none
O=C(COc1ccccc1-c1ccccc1)N/N=C\c1ccc[nH]1	TEAD-YAP inh 51
O=C(Cn1cnc2ccccc21)N1CCN(Cc2csc(-c3ccccc3)n2)CC1	TEAD-YAP inh 46
CCOc1ccc(NCc2ccc(O)c3ncccc23)cc1	MITF inh 62
CC(=O)c1ccc(N=Nc2ccc(O)c(C=O)c2)cc1	TEAD-YAP inh 90
Cc1ccc(N=C2SC(C(=O)Nc3ccc(C)c(Cl)c3)CC(=O)N2C)cc1C (configuration not stated)	none
CCOc1ccc(/C(O)=C2/C(=O)C(=O)N(CCCN3CCOCC3)C2c2ccc(C(C)C)cc2)c(C)c1 (configuration not stated)	none
O=[N+]([O-])c1cc(/C=N\Nc2nccs2)ccc1O	MITF inh 95
COc1ccc(-c2cc(O)cc(O)c2)cc1	TEAD-YAP inh 34
COc1cccc2cc(C(=O)Nc3ccc(Cl)cc3Cl)c(=Nc3ccccc3)oc12	none
Cn1c(=O)c2c(nc3n(CCc4ccccc4)c(-c4ccccc4)cn23)n(C)c1=O	none
O=C(CSc1nccc(=O)[nH]1)c1ccc(O)c(O)c1	MITF inh 55
Cn1c(=O)oc2cc(S(=O)(=O)NC3CCN(Cc4ccccc4)CC3)ccc21	none
Cc1cccc(NC(=O)CCc2csc(NC(=O)c3ccc(F)cc3)n2)c1C	TEAD-YAP inh 40
Cc1ccccc1-c1nnc(SCC(=O)N2CCOCC2)o1	none
CCC(C)(C)n1nnnc1C(c1ccncc1)N1CCCC(C)C1 (configuration not stated)	none
Cc1cc(-n2c(SCC(=O)NCC3CCCO3)nc3n[nH]c(C)c3c2=N)ccc1Cl (configuration not stated)	none
COc1cc(CC(=O)N2CCCCC2c2nc3ccccc3[nH]2)cc(OC)c1OC (configuration not stated)	none
CNc1nc(N/N=C/c2ccc(OC)c(OC)c2)nc(Nc2cccc(C(F)(F)F)c2)n1	TEAD-YAP inh 53
CC(=O)c1ccc[n+](CC(=O)NC(=O)NC(C)(C)C)c1	none
Cc1cc(C)c2c(N)c(C(=O)Nc3ccccn3)sc2n1	TEAD-YAP inh 95.5
Cc1cccc(NC(=O)c2cc(Cl)ccc2[N+](=O)[O-])c1	TEAD-YAP inh 45
